Only some compounds are listed: those with a hit (about 3.1% of all), similar ones and a draw of the others.
TRPM1 prom inh: MITF TRPM1 promoter inhibition in SK-MEL-5 cells. inhibition, % at 12.5 µM. AID 488899. 0.83% of 330,000 active. SK-MEL-5 TRPM1 promoter luciferase, 24 h;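 active = mean inhibition across replicates of 60% or more, whatever share of single replicates reaches that level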
KKLEB tox: CF airway cell cytotoxicity counter-screen; activity change (cytotoxicity), % at 5 µM; 0.36% of 360,000 active; KKLEB CF airway cells viability, ATPlite luminescence, overnight; stronger effect = lower value; cells stimulated with P. aeruginosa culture filtrate;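 active = corrected activity change at or below -50% at 5 µM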
CF NFkB block: inhibitors of cystic fibrosis induced NF-kB; KKLEB NF-kB-GFP reporter, PAF-induced, GFP fluorescence overnight; inhibition, % at 5 µM; 0.86% of 360,000 active;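 active = at least 50% inhibition at 5 µM, scaled per plate between neutral and stimulator controls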;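 note: PAF is a Pseudomonas aeruginosa culture filtrate used as stimulus; plate controls were PAF-stimulated DMSO wells for no effect and unstimulated DMSO wells for full effect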
HIF-2a block: HIF-2a inhibition. 786-0 RCC cells HIF-2a reporter, luciferase luminescence, overnight. AID 624352. inhibition, % at 18.8 µM. 0.72% of 360,000 active;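 active = inhibition of the luminescence signal of 40% or more relative to plate controls, in a single-dose primary screen at 18.75 µM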
ABHD5 PLIN5 PPI: ABHD5-PLIN5 protein interaction inhibition | Q00G26+Q8WTS1 | Split G. princeps luciferase complementation, luminescence, 4 h | inhibition, % at 4 µM | 0.78% of 360,000 active | AID 602281;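 active = inhibition above the mean inhibition across every tested compound plus 3 SD, cut at about 22% in these data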;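 note: 0% = DMSO only wells and the 100% control is not disclosed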
Peg3 promoter: inhibitors of Peg3 promoter | HeLa PEG-Prom luciferase reporter, luminescence, overnight | inhibition, % at 20 µM | 1.7% of 360,000 active;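 active = inhibition of at least 50% at 20 µM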
Mdm2-MdmX confirm: confirmation of inhibitors of human Mdm2/MdmX interaction, set 2; shares compounds with HIF-2a block; SaOS-2 split-luciferase Mdm2/MdmX complementation, luminescence; 99% of 740 active; inhibition, % at 8 µM;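 active = mean inhibition of the luminescence signal across two replicates at or above 26 percent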
Target sequence (O15151 whole entry, looked up): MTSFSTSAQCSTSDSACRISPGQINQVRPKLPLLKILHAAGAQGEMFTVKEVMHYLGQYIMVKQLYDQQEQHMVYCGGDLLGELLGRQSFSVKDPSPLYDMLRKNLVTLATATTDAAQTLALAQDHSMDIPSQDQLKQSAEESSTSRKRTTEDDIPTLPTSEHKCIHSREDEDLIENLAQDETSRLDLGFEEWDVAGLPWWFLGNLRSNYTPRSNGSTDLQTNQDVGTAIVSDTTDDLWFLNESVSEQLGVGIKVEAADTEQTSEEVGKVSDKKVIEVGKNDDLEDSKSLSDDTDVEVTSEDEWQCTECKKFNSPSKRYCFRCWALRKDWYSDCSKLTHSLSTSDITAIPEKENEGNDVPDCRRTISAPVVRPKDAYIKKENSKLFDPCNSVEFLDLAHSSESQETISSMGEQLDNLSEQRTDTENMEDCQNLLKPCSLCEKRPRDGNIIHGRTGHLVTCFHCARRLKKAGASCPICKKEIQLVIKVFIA
Target sequence (Q00987 whole entry, looked up): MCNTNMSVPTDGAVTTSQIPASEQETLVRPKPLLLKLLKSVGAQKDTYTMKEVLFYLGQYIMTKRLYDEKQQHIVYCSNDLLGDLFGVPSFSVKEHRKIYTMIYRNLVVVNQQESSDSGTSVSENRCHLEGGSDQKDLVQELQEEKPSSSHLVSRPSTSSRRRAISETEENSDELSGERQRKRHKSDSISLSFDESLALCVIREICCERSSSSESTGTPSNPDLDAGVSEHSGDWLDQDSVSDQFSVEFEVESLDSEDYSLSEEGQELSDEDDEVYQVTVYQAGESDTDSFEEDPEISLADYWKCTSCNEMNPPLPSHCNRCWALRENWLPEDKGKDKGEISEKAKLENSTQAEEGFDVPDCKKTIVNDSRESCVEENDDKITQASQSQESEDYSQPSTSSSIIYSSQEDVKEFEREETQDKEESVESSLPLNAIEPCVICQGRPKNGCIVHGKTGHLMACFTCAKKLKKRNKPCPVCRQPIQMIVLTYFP
HIF-2a inh conf: confirmation of HIF-2a inhibitors. 786-0 RCC cells, HIF-2a luciferase reporter luminescence, overnight. 56% of 1,800 active. inhibition, % at 18.8 µM. shares compounds with HIF-2a block;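 active = mean inhibition across four replicates of at least 40 percent at the single tested concentration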
HIF-1a cs: inhibits HIF-1a reporter, a counter-screen for HIF-2a inhibitors; shares compounds with HIF-2a block; MiaPaCa-2 HIF-1a luciferase reporter, desferoxamine, overnight; inhibition, % at 18.8 µM; 72% of 1,800 active;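 active = mean inhibition of the reporter signal across four replicates at the single tested dose of 50% or more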
Active calls of the source: *; · = no result shown.

SMILES | TRPM1 prom inh | KKLEB tox | CF NFkB block | HIF-2a block | ABHD5 PLIN5 PPI | Peg3 promoter | HIF-2a inh conf | HIF-1a cs | others
CN(C)C(=O)/C(C#N)=C\c1cc(Br)c(Sc2ccc(Cl)cc2)o1 | 16 | -22 | 31 | 57* | 7 | 78* | 15 | 103*
COc1ccc(C2=Nn3c(nnc3-c3ccccc3OC)SC2)cc1OC | 25 | -32 | 53* | 43* | 12 | 6 | 18 | 11
CC(=O)[C@@]1(O)C(C)CC2C3C=C(C)C4=Cc5c(cnn5-c5ccccc5)C[C@]4(C)C3C(O)C[C@@]21C (stereo not given in full) | 1 | 9 | 88* | 67* | -3 | 64* | 34 | 95*
CN(C)CCCN(C(=O)c1cc2cc([N+](=O)[O-])ccc2s1)c1nc2cc3c(cc2s1)OCCO3 | 87* | -94* | 80* | 76* | 10 | 101* | 29 | 104*
CCN(CC)S(=O)(=O)c1ccc(Cc2ncc(C(F)(F)F)cc2Cl)s1 | 5 | -1 | -1 | 28 | -3 | 22 | · | ·
O=C(COC(=O)c1c[nH]c2ccccc12)Nc1ccc([N+](=O)[O-])cc1 | 5 | 27 | -21 | 8 | 0 | -6 | · | ·
CCCCNC(=O)c1nc(-c2cc3ccccc3[nH]2)oc1-c1cccc(C(F)(F)F)c1 | · | · | · | 8 | -8 | · | · | ·
Cc1ccc(N(NC(=O)C(O)(c2ccccc2)c2ccccc2)C(=O)CCl)cc1 | 29 | -66* | 58* | 50* | 6 | 103* | 32 | 99* | Mdm2-MdmX confirm=102*
CCC1CCC2(CC1)NNC(=S)NN2 | 23 | 11 | 22 | 55* | -14 | 18 | 69* | 87*
COc1ccc2c(c1)-c1c(ssc1=S)C(C)(C)N2 | 1 | -34 | 81* | 24 | 1 | 4 | · | · | Mdm2-MdmX confirm=95*
Cc1nc(SC(C)C(=O)NCC2CCCO2)c2cc(-c3ccccc3)sc2n1 (stereo not given) | -19 | 3 | -24 | -188 | -4 | -122 | · | · | Mdm2-MdmX confirm=101*
COc1ccc(C(=O)/C=C/C(=O)N(Cc2ccccc2)C(C(=O)NC2CCCCC2)c2ccncc2)c(O)c1 (stereo not given) | -1 | -14 | 15 | 40* | -1 | 15 | 5 | 48
CCNC(=O)NC(=O)COC(=O)CCCSc1nc2ccccc2s1 | 1 | -1 | 11 | 60* | 0 | -10 | 86* | 60*
CCOc1ccc(Nc2nc(N)nc(CCl)n2)cc1 | 16 | -68* | 80* | -125 | 1 | 77* | · | · | Mdm2-MdmX confirm=103*
Cc1nn(-c2ccc(Cl)cc2)c(Cl)c1/C=C(\C#N)C(N)=O | 18 | -20 | -8 | 1 | 5 | 16 | · | ·
O=C(O)c1c(-c2ccc(Cl)cc2)cn2ccccc12 | -21 | -5 | 3 | -222 | 5 | -165 | · | ·
O=C(c1cc(Cl)ccc1O)N1CCN(S(=O)(=O)Cc2ccccc2)CC1 | 0 | 2 | 18 | 1 | 1 | 15 | · | ·
Cc1ccc2nc(NC(=O)CCCC(=O)O)sc2c1 | 79* | -10 | 7 | 83* | 1 | 46 | 95* | 90*
CCOC(=O)C1CCCCN1C(=O)CCc1c(C)nc2ncnn2c1C (stereo not given) | 27 | 13 | 6 | 63* | 0 | 5 | 49* | 28
Cc1cc2c(cc1S(=O)(=O)CCC(=O)Nc1cccc(C(F)(F)F)c1)OCC(=O)N2 | 7 | 7 | 15 | 4 | -7 | 5 | · | ·
O=C(O)CCn1cc(/C=C/C(=O)c2ccc(Cl)cc2)c(-c2ccc(Br)cc2)n1 | 1 | -22 | -11 | 54* | 9 | 45 | 21 | 43
N#Cc1cccc2c1-c1ccccc1/C2=N/NC(N)=S | 15 | -8 | -167 | 48* | -9 | 40 | -9 | 32
CN(C)CCN(C)C1CN(CCc2ccccc2)S(=O)(=O)C1 (stereo not given) | · | -4 | -2 | 12 | -11 | -1 | · | ·
CC(=O)NC(CC(=O)NCc1ccncc1)c1ccccc1 (stereo not given) | 12 | -14 | 16 | 8 | -1 | 16 | · | ·
CCOc1ccc(C(=O)Nc2ccccc2-c2ccccc2)cc1Cl | -9 | 14 | -7 | -23 | -4 | -21 | · | ·
SMILES | TRPM1 prom inh | KKLEB tox | CF NFkB block | HIF-2a block | ABHD5 PLIN5 PPI | Peg3 promoter | HIF-2a inh conf | HIF-1a cs | others
O=C(O)CCSc1nnc(SCC(=O)NC2CCS(=O)(=O)C2)s1 (stereo not given) | -1 | 10 | 2 | 7 | 7 | -5 | · | ·
CCCc1cc(=O)n2[nH]c(C)c(-c3ccccc3)c2n1 | 2 | -28 | -1 | 18 | -3 | 29 | · | ·
COc1cc(C(=O)NCCc2ccc(S(=O)(=O)N3CCCC3)cc2)cc(OC)c1OC | 4 | 5 | 0 | 20 | 0 | 10 | · | ·
CC1(C(=O)NC2CCCCCC2)CCN1C(=O)C1(c2ccccc2)CC1 (stereo not given) | · | -3 | 0 | 16 | -5 | 9 | · | ·
COCCOC(=O)c1c(N)n(CCCN2CCOCC2)c2nc3ccccc3nc12 | 5 | -4 | -4 | 8 | 6 | -5 | · | ·
COc1ccc(CNC(=O)CNC(=O)CNS(=O)(=O)c2ccc(C)c(C)c2)cc1 | 10 | 8 | -3 | 13 | 0 | 18 | · | ·
Cc1ccccc1C(=O)N1CCN(c2ccc(NC(=O)c3ccc4c(c3)OCCO4)cc2)CC1 | 70* | 3 | 38 | 60* | 2 | 25 | 14 | 72*
COc1ccc(-n2c(C)c([N+](=O)[O-])c3ccc(O)c(CN(C)C)c32)cc1 | -13 | -23 | 79* | 15 | 12 | 33 | · | · | Mdm2-MdmX confirm=94*
Cc1cc2c(cc1C)CSC(c1c(O)ccc3ccccc13)SC2 | -1 | -9 | 41 | 79* | -5 | 62* | 6 | 99*
Clc1ccc(-c2csc3ncnc(NCCN4CCOCC4)c23)cc1 | 1 | -13 | 44 | 22 | 3 | 14 | · | ·
COc1ccc(S(=O)(=O)N[C@H]2CC[C@H](CCNC(=O)c3ccccc3F)O[C@@H]2CO)cc1 | · | · | · | 4 | 2 | · | · | ·
Cn1c(=O)[nH]c(=O)c2[nH]c(N(Cc3ccccc3)Cc3ccccc3)nc21 | 4 | 1 | -3 | 41* | 8 | 24 | 11 | -7
COc1cc(NC(=O)Nc2nc(C(N)C(C)C)cs2)cc(OC)c1OC (stereo not given) | · | -6 | -19 | 3 | -3 | -12 | · | ·
